Experimental data as given in PubChem BioAssay.
Values without a mark were called inactive.

Assay: ATP-based viability of Huh7 replicon cells – cell-based, CellTiter-Glo luminescence, basal, 48 h, cytotoxicity control for HCV replication inhibitor project, primary screen (AID 1143);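 also: Huh7 hepatoma cells carrying a hepatitis C replication reporter with no stimulus; test concentration not given here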
Details: higher = more signal, called active from +8 up or from −8 down

| SMILES | z-score |
| --- | --- |
| CN1C2C=C(c3ccc(CO)cc3)C(C3C(=O)N(C(N)=O)C(=O)C32)C1C1CC1 (stereo unspecified) | 0.547 |
| COc1cc(Cc2cc3c(c(CCc4ccccc4)n2)[Si](C(C)C)(C(C)C)O[C@H]3c2ccccc2)cc(OC)c1OC | -4.48 |
| C=CCOC(=O)[C@H]1[C@@H]2C(=O)O[C@@H](c3ccccc3)[C@@H](c3ccccc3)N2[C@@H](c2ccc(OCCOC(=O)[C@@H]3C[C@@H]4C(=O)N[C@@H](Cc5ccccc5)C(=O)N4[C@@H]3c3ccc(O)cc3)cc2)[C@]12C(=O)Nc1ccc(I)cc12 | -0.268 |
| CCOC(=O)C1=CC[C@@H](c2ccccc2)N(S(=O)(=O)c2ccc(C)cc2)[C@@H]1C#N | -2.54 |
| C=CC[C@]1(C(N)=O)N=C(c2ccc(OCCCO)cc2)O[C@H]1c1ccccc1N=[N+]=[N-] | -1.05 |
| COc1ccc(CCNC(=O)[C@@H]2c3ccccc3C(=O)N(Cc3cc(F)cc(C(F)(F)F)c3)[C@H]2c2ccc(CO)cc2)cc1 | -0.489 |
| CC(C)C[C@@H]1NC(=O)[C@@H]2C[C@H](C(=O)NCCCCCNC(=O)CS)[C@H](c3ccc(O)cc3)N2C1=O | -4.33 |
| C=CCNC(=O)[C@@H]1[C@H]2C(=O)O[C@H](c3ccccc3)[C@H](c3ccccc3)N2[C@H](c2ccc(OCCO)cc2)[C@@]12C(=O)N(C(=O)OCCOC)c1ccccc12 | -1.32 |
| CCCCC(=C=CC[C@@H](O)c1ccccc1OCCO)C[C@@H](O)c1ccccn1 | -0.675 |
| O=C1O[C@@H](c2ccccc2)[C@@H](c2ccccc2)N2[C@@H](c3ccccc3OCCO)[C@]3(C(=O)Nc4ccc(C#CC5(O)CCCCCC5)cc43)[C@@H](C(=O)N3CCCCCCC3)[C@H]12 | -5.6 |
| CCCCC(=C=CC[C@H](O)c1ccccc1OCCO)CCO | -0.0854 |
| C=CCNC(=O)[C@@H]1[C@H]2C(=O)O[C@H](c3ccccc3)[C@H](c3ccccc3)N2[C@H](c2ccc(OCCO)cc2)[C@@]12C(=O)Nc1ccc(C#CC3=CCCCC3)cc12 | -4.25 |
| COCCOC(=O)N1C(=O)[C@@]2(c3cc(C#CCCO)ccc31)[C@H](c1ccc(O)cc1)N1[C@H](c3ccccc3)[C@H](c3ccccc3)OC(=O)[C@H]1[C@@H]2C(=O)NC[C@H](O)c1ccccc1 | -1.64 |
| [N-]=[N+]=Nc1ccccc1C[C@]1(C(=O)N2CCCCC2)N=C(c2ccc(OCCCO)cc2)O[C@H]1c1ccccc1 | -4.56 |
| COc1c(C)cc(-c2nc(-c3ccccc3)c3c(c2C)CO[Si]3(C(C)C)C(C)C)cc1C | -0.59 |
| CC(C)N1CC=CC23O[C@@H]4/C=C\CCCOC(=O)C4[C@H]2C(=O)N(C(C)CO)[C@@H]3C1=O (stereo partly specified) | 0.282 |
| COC(=O)C1(CC(C)C)C=C2C(=C(C)C(=O)C2C)CN1 (stereo unspecified) | -0.109 |
| COCCCNC(=O)[C@@]1(Cc2ccccc2I)c2ccccc2C(=O)N(C2CCCCC2)[C@H]1c1ccc(CO)cc1 | -4.51 |

| SMILES | z-score |
| --- | --- |
| O=C/C=C/c1ccc(-c2ccccc2)cc1 | -2.73 |
| COC(=O)C(CC#Cc1ccc2c(c1)[C@]1(C(=O)N2)[C@H](C(=O)N2CCN(c3ncccn3)CC2)[C@H]2C(=O)O[C@H](c3ccccc3)[C@H](c3ccccc3)N2[C@@H]1c1ccc(O)cc1)C(=O)OC | -3.7 |
| COc1ccc([Si](C)(C)[C@H]2[C@H](CC(=O)N3CCC[C@H]3CO)O[C@@]3(C(=O)N(C)c4ccccc43)[C@@H]2C)cc1 | 0.191 |
| CCCC=C(CCC)[C@@H](NC(=O)c1ccc(C(=O)OC)cc1)c1ccc(C(=O)OC)cc1 | -2.2 |
| Cc1ccc(S(=O)(=O)N2[C@@H](c3ccccc3)C(C(=O)O)=CC[C@H]2c2ccc(F)cc2)cc1 | -1.85 |
| C=C(C(=O)CC[C@@H](OC(=O)c1ccccc1-c1ccccc1C(=O)O)c1cccc(OCCO)c1)C(C)C | 0.954 |
| COC(=O)c1c2oc(c1C(=O)OC)C(=O)N[C@H](Cc1ccccc1)Cn1cc(nn1)C1(CCCCC1)NC(=O)N[C@H](CO)CC2 | 0.0261 |
| C=CCNC(=O)[C@@H]1[C@H]2C(=O)O[C@H](c3ccccc3)[C@H](c3ccccc3)N2[C@H](c2ccc(O)cc2)[C@@]12C(=O)Nc1ccc(C#CC3=CCCCC3)cc12 | -4.01 |
| CC(C)(C)OC(=O)CC[C@]1(C(=O)N2CCOCC2)COC(c2ccc(OCCCO)cc2)=N1 | -0.107 |
| C=CC[C@]1(C(=O)NCC(O)CO)N=C(c2ccc(OCCCO)cc2)O[C@H]1c1ccccc1CN=[N+]=[N-] (stereo partly specified) | -0.627 |
| CCOC(=O)C1=CCC(c2cccn2C(=O)OC(C)(C)C)N(S(=O)(=O)c2ccc(C)cc2)C1 (stereo unspecified) | -4.35 |
| COc1cc(Cc2cc3c(c(-c4ccccc4)n2)[Si](C(C)C)(C(C)C)OC3)cc(OC)c1OC | -0.324 |
| COCCCNC(=O)[C@@]1(Cc2ccccc2I)c2ccccc2C(=O)N(Cc2ccccc2C(F)(F)F)[C@H]1c1ccc(CO)cc1 | -2.13 |
| COc1ccc(CCNC(=O)[C@@H]2c3ccccc3C(=O)N(C(C)C)[C@H]2c2ccc(CO)cc2)cc1 | 0.172 |
| Cc1ccc(N2C(=O)c3ccccc3[C@@H](C(=O)NCCN3CCOCC3)[C@@H]2c2ccc(CO)cc2)nc1 | 0.209 |
| COc1cc2c(cc1O)C(C)N(Cc1sc3ccccc3c1Cl)CC2 (stereo unspecified) | -0.693 |
| CC(C)(C)OC(=O)CC[C@@]1(C(=O)N2CCOCC2)N=C(c2ccc(OCCCO)cc2)O[C@@H]1c1ccccc1CN=[N+]=[N-] | -0.435 |
| CC[C@@H](O[Si](C#C[Si](C(C)C)(C(C)C)C(C)C)(C(C)C)C(C)C)c1cn([C@H](C)c2ccccc2)nn1 | 0.428 |
